Screens as filed in PubChem BioAssay.
An excerpt weighted towards active compounds, which were near 13% of everything screened.
HCMV inh – qHTS Assay for inhibitors of the human cytomegalovirus (HCMV) | HFF cells, HCMV-luciferase reporter, 72 h; stronger effect = lower value | hit rate 4.5% among 410,000 | activity change, negative = inhibition, % at 57.5 µM; in the data active = activity change below about -60%; inconclusive = no clear call, values can overlap the other calls; inactive = above about -39%
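Two-dose cell screen: HFF monolayers treated with compounds and infected with luciferase-expressing HCMV at 1 PFU/cell, 72 h at 37C, then lysed for luciferase measurement.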
Pf growth 96h – Primary qHTS for delayed death inhibitors of the malarial parasite plastid, 96 hour incubation. P. falciparum luciferase reporter growth, 96 h. Potency, µM (series often up to 28.7 µM), without a hit: at the highest dose activity change, negative = inhibition, hits mostly inhibitors. hit rate 6.9% among 320,000. AID 504834, 2011; also: potency is read from the fitted curve at half-maximal effect
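96 h incubation, 37 C, 5% CO2, of luciferase-reporter P. falciparum-infected RBCs (2% hematocrit, 0.05% parasitemia final) with test compounds; endpoint luminescence.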
Pf growth 48h – Primary qHTS for delayed death inhibitors of the malarial parasite plastid, 48 hour incubation. P. falciparum luciferase growth in erythrocytes, 48 h. Potency, µM (top dose mostly 28.7 µM), without a hit: at the top dose activity change, negative = inhibition, hits mostly inhibitors. hit rate 5.9% among 310,000. AID 504832, 2011; also: potency is read from the fitted curve at half-maximal effect
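Cell-based growth assay: transgenic P. falciparum expressing firefly luciferase, cultured in red cells within RPMI 1640 containing 0.5% w/v Albumax, 24 mM bicarbonate and gentamycin. A drop in luciferase activity indicates inhibition.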
HCV inhibitor – qHTS Assay for Inhibitors of Hepatitis C Virus (HCV) | Huh7.5.1 HCVcc-Cre infection, luciferase reporter, 44 h | Potency, µM (doses to about 41.8 µM), for the others: top-dose activity change, negative = inhibition, usual class: inhibitors | hit rate 3.4% among 340,000 | AID 651820, 2012; also: potency is read from the fitted curve at half-maximal effect
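Cells (1,000/well) were plated 4 h before compound, then infected with HCVcc-Cre virus (~0.5 moi). After 44 h further culture, infection was read as luciferase luminescence following a 15 min substrate incubation at room temperature.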
Starred values were filed as active, the others as inactive; u = inconclusive; x = no result shown. Unless noted, calls follow the shape of the dose curve; as a rule, active = well fitted inhibition curve with a large enough effect; inconclusive = small, poorly fitted or top-dose-only effect, or another doubt; inactive = no such curve, though single readings can be large or run the other way. % is scaled to controls: 0 for no effect and ±100 for the full control effect.

SMILES | HCMV inh | Pf growth 96h | Pf growth 48h | HCV inhibitor
Cc1ccc(S(=O)(=O)N2CCOCC2)cc1NC(=O)CSc1ncccn1 | -6 | 4% | u | 2%
COC(=O)c1ccccc1NC(=O)CCCS(=O)(=O)c1nc(-c2ccccc2OC)cc(C(F)(F)F)n1 | 11 | x | x | x
COc1cc2cnncc2cc1OC | 89 | 39% | 30% | 15%
COc1ccc(C2/C=C\CN(C(=O)OCC3c4ccccc4-c4ccccc43)CC(=O)N2Cc2cccc(F)c2)cc1 (centres undefined) | -12 | x | x | 10µM*
CCc1cc2c(-c3ccccc3)cc(=O)oc2cc1OCC(C)=O | 16 | 13µM* | -24% | u
Cc1ccc(Cn2c(SCC(=O)N3CC(=O)Nc4ccccc43)nc3ccccc3c2=O)cc1 | -76* | 13µM* | u | 10µM*
CCOCCCNc1ncnc2c1[nH]c1ccccc12 | -62* | u | 10µM* | u
COc1ccccc1OC(C)C(=O)N1CCc2ccccc21 (centres undefined) | -2 | -5% | 10µM* | 17%
COc1ccc(CNC(=O)Cc2c(C)c3c(cc(C)c4c(C)coc43)oc2=O)cc1 | -35 | x | x | x
Cc1c(C(=O)NCCN(C)C)sc2nc3n(c(=O)c12)CCC3 | 15 | x | x | x
CCCNC(=O)c1ccc(N2CCC3(CC2)CC(c2ccccc2)=NO3)c(NC(=O)c2ccco2)c1 | 94 | 1.2µM* | u | u
O=C(/C=C/c1ccc2c(c1)OCO2)c1ccc(O)cc1O | 35 | x | x | -4%
COc1ccc(NC(=O)c2cc(C3CC3)nc3c2c(C)nn3-c2ccc(C)cc2)cc1OC | 14 | x | x | x
CCn1c(O)c(/C=N/NC(=O)c2ccccc2)c(=O)[nH]c1=S | -63* | 58% | u | 12%
CCN1CCN(c2ccc(S(=O)(=O)N3CCCCC3)cc2NC(=O)Cc2ccc(Cl)c(Cl)c2)CC1 | x | 10µM* | 10µM* | u
CCOC(=O)COc1ccc(/C=C(\C#N)c2nc3ccc(C)cc3[nH]2)cc1OC | -105* | x | x | x
CCn1nc(C)cc1C(=O)NC1CCCc2c1cnn2-c1ccc(C)c(C)c1 (centres undefined) | -86* | 15µM* | u | u
CCCOc1ccccc1N/C(=N/c1nc(C)cc(C)n1)NC(=O)COc1ccc(OC)cc1 | -24 | 4.7µM* | x | u
COC(=O)c1cc(OC)c(OC)c(OC)c1NC(=O)c1cc(=O)n(C)c(=O)n1C | -23 | x | x | x
S=C(NCCc1ccccc1)N/N=C/c1c(Cl)cccc1Cl | 8 | -20% | 5% | 3%
O=C(Cn1ncc2c(=O)oc3ccccc3c21)N1CCN(c2ccc(Cl)cc2)CC1 | 4 | x | x | x
Cc1ccc(C2=NC(=O)/C(=C/c3cc(O)c(O)c(Br)c3)S2)cc1 | 0 | 35% | 10µM* | -12%
C=CCn1c(SCC(=O)NC2CCCC2)nc2sc(C)cc2c1=O | -20 | 6.6µM* | -1% | u
O=C(CSc1ncnc2ccccc12)c1cccs1 | 1 | 233% | 418% | 3%
COc1cccc(NC(=O)c2oc3ccc(S(=O)(=O)N4CCOCC4)cc3c2C)c1 | -28 | -25% | u | -39%
SMILES | HCMV inh | Pf growth 96h | Pf growth 48h | HCV inhibitor
Cc1cc(OCc2cc(C(=O)NC3CCC3)no2)cc(C)c1Cl | x | -2% | u | u
COc1cccc(/C=N/Nc2nnc(C)n2N)c1O | 9 | 8% | -26% | 16%
Cc1ccc(Cn2c(SCCN3CCCCC3)nc3c2c(=O)[nH]c(=O)n3C)cc1 | u | 3.7µM* | -14% | 7%
CC(C)c1ccc(S(=O)(=O)c2nnn3c2nc(N2CCN(C)CC2)c2sccc23)cc1 | 24 | x | x | x
Cc1ccc(C)c(-n2cc(CNCCc3cnccn3)c(-c3ccccc3)n2)c1 | -17 | u | 7.4µM* | -7%
COc1ccc(OC)c(CNC(=O)c2cnc(N(C)C)nc2)c1 | 3 | x | x | x
CCn1cc([N+](=O)[O-])c(C(=O)N2CCCC2)n1 | 5 | x | 20% | 27%
Cc1ccc(Nc2nnc(-c3ccc(C)c(S(=O)(=O)N4CCN(C)CC4)c3)c3ccccc23)cc1 | -8 | x | x | x
COc1ccccc1NC(=O)c1sc2nc(C)c(C(=O)Nc3ccc(C)cc3C)c(-c3ccco3)c2c1N | -33 | x | x | x
OCc1cnc(SCc2cccc(F)c2)n1Cc1ccc(F)cc1 | -71* | x | x | x
CC(=O)c1cccc(NC(=O)N2CCC(NC(=O)C3CCCCC3)CC2)c1 | -13 | u | -12% | 5%
Cc1ccc(C)n1-c1c(C(=O)NCCCN2CCN(c3ccc(F)cc3)CC2)sc2ncccc12 | 19 | x | x | x
C=CCc1cc(Cl)ccc1OCCOCCN(C)C | u | -5% | u | u
CCN(CC)S(=O)(=O)c1cccc(NC(=O)c2cccc(S(=O)(=O)N3CCCC3)c2)c1 | -9 | 12µM* | 9.3µM* | u
Cc1cc(C)n2ncc(C(=O)NCc3cccnc3)c2n1 | 24 | 2.3µM* | 11% | -1%
Cn1c(=O)c(NCCO)c2c3c(cccc31)C(=O)c1ccccc1-2 | x | -8% | 23% | -24%
Cc1ccc(/C=N/NC(=O)CNC(=O)COc2ccccc2)cc1 | -61* | -25% | 7% | 2%
Cc1ccc(NC(=O)c2ccc(OC(F)F)cc2)cc1S(=O)(=O)N(C)C | -95* | u | 5% | 7.9µM*
CCCc1n(CC(O)COCc2ccccc2)c2ccccc2[n+]1C (centres undefined) | 4 | 6% | 3.3µM* | 14%
O=C(CC1C(=O)NCCN1Cc1ccoc1)NCCc1ccc(Cl)cc1 (centres undefined) | u | u | 19% | -4%
COc1ccc(CCNC(=O)c2oc(=O)c3ccccc3c2-c2ccccc2)cc1OC | 33 | x | x | x
O=C(CSc1nc2c([nH]c3ccccc32)c(=O)n1-c1ccccc1)N1CCCCC1 | -26 | x | x | x
O=C1NC[C@@H](CCCCN2CCN(Cc3ccccc3)C(=O)C2=O)N(Cc2ccccc2)C1=O | -6 | x | x | x
CCCC(=O)c1ccc(N2CCN(S(=O)(=O)c3ccccc3)CC2)c(F)c1 | 3 | 24% | u | u
CCc1cccc(N=c2c([N+](=O)[O-])nn(-c3ccc(Cl)cc3)n2O)c1 | 73 | x | u | u
SMILES | HCMV inh | Pf growth 96h | Pf growth 48h | HCV inhibitor
C/C=C/C(=O)N1CC2(CC(c3cccc(NC(=O)/C(C)=C/C)c3)=NO2)C[C@H]1C(N)=O (some centres undefined) | 7 | 68% | 46% | u
OC1(c2ccc(F)cc2)CSC(=Nc2cccnc2)N1Cc1ccco1 (centres undefined) | u | 2.3µM* | 5.9µM* | u
Cc1cc(Nc2ccc(Cl)cc2)nc(-c2ccccc2O)n1 | -32 | u | u | 11µM*
CCc1cccc(C)c1NC(=O)c1cc(S(=O)(=O)N2CCCCCC2)cn1C | -18 | x | x | x
O=C(Cc1ccccc1)Nc1ccc(-c2nnc(-c3ccco3)o2)cc1 | -11 | 102% | 23% | u
O=[N+]([O-])c1cccc(CSc2ncnc3ccccc23)c1 | -81* | u | -3% | -27%
